Results filed as inconclusive are left out. The source made the active and inactive calls. The call rests on the fitted dose curve; in most records, active means well fitted inhibition curve with a large enough effect; inconclusive means small, poorly fitted or top-dose-only effect; inactive means flat fitted curve, though single readings scatter.
Columns and labels:
Assay in all cases: qHTS profiling for inhibitors of Plasmodium falciparum proliferation (AID 504749); further: nearly all actives have a fitted effect of over 60% in size
Settings in all cases: P. falciparum in erythrocytes, SYBR Green DNA, 72 h; series mostly up to 28.7 µM
[1] = system: CP268
How it was run: (§1)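 P. falciparum-infected erythrocytes (0.3% parasitemia, 2.5% hematocrit final) were exposed to compounds for 72 h at 37 C in 5% CO2, then lysed with SYBR Green buffer overnight at room temperature; parasite DNA fluorescence was normalized to artemisinin and DMSO controls.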

[2] = system: CP269
How it was run: as §1

[3] = system: CP286
How it was run: as §1

[4] = system: CP291
How it was run: as §1

[5] = system: CP297
How it was run: as §1

[6] = system: CP305
How it was run: as §1

[7] = system: CP315
How it was run: as §1

[8] = system: CP325
How it was run: as §1

[9] = system: CP329
How it was run: as §1

[10] = system: CP335
How it was run: as §1

[11] = system: DFO2036
How it was run: as §1

[12] = system: DIV14
How it was run: as §1

[13] = system: DIV17
How it was run: as §1

[14] = system: DIV30
How it was run: as §1

[15] = system: Dd2
How it was run: as §1

[16] = system: ECU
How it was run: as §1

[17] = system: FAB9
How it was run: as §1

[18] = system: GB4
How it was run: as §1

[19] = system: HB3
How it was run: as §1

[20] = system: ICS
How it was run: as §1

Measured: outcome

CCOC(=O)C(CCc1ccccc1)NC(C)C(=O)N1Cc2ccccc2CC1C(=O)O (stereo not given)
inactive: [1] | [2] | [3] | [4] | [5] | [6] | [7] | [8] | [9] | [10] | [11] | [12] | [13] | [14] | [15] | [16] | [17] | [18] | [19] | [20]

CCc1cccc2c3c([nH]c12)[C@@](CC)(CC(=O)O)OCC3
inactive: [1] | [2] | [3] | [4] | [5] | [6] | [7] | [8] | [9] | [10] | [11] | [12] | [13] | [14] | [15] | [16] | [17] | [18] | [19] | [20]

From PubChem BioAssay (NCATS)
